Screens from PubChem BioAssay.
CYP2C19 activ = increases human CYP2C19 enzyme activity; activation factor at 5 µM; recombinant CYP2C19, luciferin-H EGE luminescence; hits give high values; 0 = fully inhibited enzyme, 1 = untreated enzyme; P33261; 96,000 tested, under 10 active;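 active = activation factor of at least 2 at 5 µM in the primary screen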;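 note: 0 = wells with 2.5 mM tranylcypromine and 1 = vehicle-only wells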
CYP2C9 inhib = human CYP2C9 inhibition | P11712 | CYP2C9 Supersomes, luciferin-H conversion, luminescence | inhibition, % at 5 µM | 20% of 96,000 active | AID 777;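 active = blocking of liver enzyme CYP2C9 beyond about 50% at 5 µM, limit read from the data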
CYP2C19 inh = inhibitors of human CYP2C19; P33261; CYP2C19 Supersomes, luciferin-H EGE luminescence, 30 min; inhibition, % at 5 µM; 21% of 96,000 active; AID 778;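 active = CYP2C19 inhibition above a set limit at 5 µM in the primary screen, cut at about 50% in these data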;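 note: plate controls were negative control wells for no effect and 2.5 mM tranylcypromine positive control for full effect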
Cav32 inh = blocks human Cav3.2 T-type calcium channel; O95180; Cav3.2-expressing cells, Fluo-4 calcium fluorescence FDSS; hits give low values; B-score at 10 µM; 4% of 100,000 active;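 active = single-dose well whose peak fluorescence ratio is a statistical outlier from its plate by either plate-standardised score or position-corrected B-score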
Pyk2 oligo antag = blocks oligomerization of human Pyk2 in cells. Q14289. 0.83% of 99,000 active. Q293 cells, Pyk2 FERM NanoBiT luminescence; hits give low values. AID 1347419. z-score (the deposit names both 25 µM and 10 µM);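 active = Z-score of -3 or lower, scaled per plate to the spread of control and sample wells; inactive = z-score above -3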;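 note: negative z-score means lost luminescence so less FERM oligomerization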
CYP2C9 activ = increases human cytochrome P450 2C9 activity; recombinant CYP2C9, luciferin-H conversion, luminescence; hits give high values; factor 1 = untreated enzyme, 0 = blocked; activation factor at 5 µM; 1.4% of 96,000 active; AID 1024;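 active = activation factor of 2 or more for CYP2C9 at a 5 µM dose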;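 note: 0 = sulfaphenazole-blocked wells and 1 = vehicle-only wells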
Numbers without * were called inactive; / = not tested or not shown. Sampled rows, rich in hits. Any-hit rate of the full collection: about 27%.

SMILES	CYP2C19 activ	CYP2C9 inhib	CYP2C19 inh	Cav32 inh	Pyk2 oligo antag	CYP2C9 activ
CCNC(=O)CSc1nc2ccccc2c(=O)n1CCCOC(C)C	0.2	62*	76*	/	0.36	0.4
O=C1C(Cl)=C(N2CCCCC2)C(=O)N1c1ccccc1Cl	0.7	32	32	0.56	1.1	0.7
Cc1ccc(NC(=O)N2C(=O)C3(OCCO3)c3ccccc32)cc1	0.4	-4	60*	0.7	0.26	1
CSc1nc(N)nc(SCC(=O)OC(C)C)c1C#N	0.9	57*	11	-0.44	0.67	0.4
C=CC(C)Sc1nc2c(c(=O)n(C)c(=O)n2C)n1Cc1ccccc1Cl (stereo unspecified)	0.9	13	6	-2.5	/	0.9
CCOC(=O)CSC(CC)C(=O)Nc1nnc(C(C)C)s1 (stereo unspecified)	/	/	/	-1.3	/	/
CCCc1[nH][nH]c(=O)c1C(c1cccc(Cl)c1)C(C#N)C#N (stereo unspecified)	0.3	75*	75*	-1.9	-0.06	0.3
CCc1ccc(/C=N/NC(=O)c2cc(C3CC3)nc3ccc(Br)cc23)s1	0.9	36	10	-5.2*	-1.9	0.6
CCOc1cc(CNCCc2ccc(S(N)(=O)=O)cc2)ccc1OCc1ccc(Cl)cc1	0.5	35	54*	2	0.35	0.6
Cc1nnc(NC(=O)C2c3ccccc3Oc3ccccc32)s1	/	/	/	-0.39	-1.9	/
CC(C)Oc1cccc(C(=O)Nc2ccc(NC(=O)c3ccco3)cc2)c1	0.7	34	29	-1.8	-0.88	0.7
COc1ccc(S(=O)(=O)Nc2ccc(S(=O)(=O)Nc3nc(C)cc(C)n3)cc2)cc1OC	1	23	-2	-0.35	0.06	0.8
Cc1ccc(-n2c(SCC(N)=O)nnc2-c2ccc(S(=O)(=O)N3CCCCC3)cc2)c(C)c1	0.9	82*	8	1.3	1.4	0.2
CC(C)c1ccc(N(CC(=O)Nc2ccc(S(=O)(=O)N3CCOCC3)cc2)S(C)(=O)=O)cc1	0.3	90*	73*	-7.9*	-1.3	0.1
COc1ccc(S(=O)(=O)N(CCc2ccccc2)CC(=O)NCCCO)cc1	0.5	-17	51*	0.56	0.62	1.2
COc1ccc(OC)c(C2=NOC(C(=O)Nc3cccnc3)C2)c1 (stereo unspecified)	0.2	-99	76*	-0.61	0.61	2*
CN(CC(=O)N1CCN(C2CCCCC2)CC1)S(=O)(=O)c1cccc2nsnc12	1.1	12	-10	1.5	0.67	0.9
O=C(NC1CCCCC1)C(c1ccc(F)cc1)N(C(=O)c1cccs1)c1ccc2c(c1)OCO2 (stereo unspecified)	1.1	14	-5	0.36	-0.46	0.9
CCOC(=O)CNC(c1ccccc1)c1cc(Br)ccc1NC(=O)OCC (stereo unspecified)	0.7	56*	31	-5.9*	-2.9	0.4
Cc1cc(C)n(-c2ccc(C(=O)OCC(=O)Nc3ccc(S(=O)(=O)N4CCOCC4)cc3)cc2)n1	0.1	71*	88*	-0.14	1.6	0.3
O=C(Cc1ccc(Br)cc1)N1CCN(c2ccc(F)cc2)CC1	0	76*	97*	-1.4	0.11	0.2
COc1ccc(NC(=O)C(NC(C)=O)C(=O)NCc2ccc(F)cc2)cc1 (stereo unspecified)	0.5	15	54*	/	0.4	0.9
Cc1cc(C)c2c3c(cn2n1)c(=O)n(C)c(=O)n3C	/	/	/	0.016	0.92	/
c1ccc(COn2nnc3ccccc32)c(COn2nnc3ccccc32)c1	0	93*	99*	-4.8*	-1.9	0.1
CC1=C(C(=O)OCCOc2ccccc2)C(c2ccc(C)o2)C2=C(CC(C)(C)CC2=O)N1 (stereo unspecified)	0.2	82*	78*	-7.1*	-1.6	0.2
SMILES	CYP2C19 activ	CYP2C9 inhib	CYP2C19 inh	Cav32 inh	Pyk2 oligo antag	CYP2C9 activ
CCCCNC(=O)c1onc(CSc2cc(C)cc(C)c2)c1C(=O)NCCCC	/	/	/	-1.6	/	/
CCC(C(=O)NCc1ccc(F)cc1)N(Cc1ccco1)C(=O)c1snc(C(N)=O)c1N (stereo unspecified)	0.4	50*	58*	-0.0032	-0.27	0.5
O=C(CSc1ccc2ccccc2n1)N1CCC(c2noc3ccc(F)cc23)CC1	/	/	/	-6.5*	-0.51	/
OC(CN1CCN(c2ccccn2)CC1)Cn1c2ccccc2c2ccccc21 (stereo unspecified)	0.4	54*	57*	-2.6	0.12	0.5
CCOC(=O)C1CCN(C(=O)CN(c2ccc3c(c2)OCO3)S(C)(=O)=O)CC1	1.1	-10	-15	/	-0.04	1.1
CCOC(=O)c1[nH]c2ccc(Br)cc2c1NC(=O)CCN1CCC(C)CC1	0.4	24	58*	-0.58	1.4	0.8
CCn1c(CNc2ccc(OC)cc2)nnc1SCC(=O)Nc1ccc(F)cc1	/	/	/	1.3	0.83	/
Cc1sc2c(c1C)CN(Cc1ccncc1)CN2C(=O)c1ccco1	0.2	91*	77*	0.39	-0.81	0.1
Cc1cc(C(=O)CSc2nc3ccc(Cl)cc3[nH]2)c(C)n1C	0.1	93*	94*	0.4	-0.46	0.1
C=C1C2(C(=O)NCc3ccco3)CCC(C2)C1(C)C (stereo unspecified)	0.7	14	27	0.78	0.03	0.9
Cc1cc2c(cc1C)N(C(=O)CSC1=NCCS1)C(C)(C)c1ssc(=S)c1-2	0.2	70*	78*	-2.5	-0.43	0.3
CC(=O)Nc1ccc2c(c1)nc(CCN1CCN(C)CC1)n2C	1.1	-12	-10	0.23	0.37	1.1
Cn1nc([N+](=O)[O-])nc1Oc1ccc2ccccc2c1	0.9	5	6	0.2	0.62	1
O=C(c1ccc(COc2c(F)c(F)cc(F)c2F)o1)N1CCN(c2ccc(Cl)cc2)CC1	0.8	39	18	-2.5	0.24	0.6
COCCn1cc(C(=O)c2ccccc2OCC(=O)Nc2cc(C)on2)cc(C#N)c1=O	0.7	42	32	1.5	-1.7	0.6
CCCCOC(=O)Cn1c(=O)n(CC(=O)OCCCC)c2ccccc21	0.6	50*	44	-6.4*	-0.09	0.5
O=c1c(-c2nnc(SCc3ccc(Cl)cc3Cl)o2)cccn1Cc1ccccc1	0.2	66*	76*	-2.2	-1.6	0.3
Cn1c(CN2CCCCC2)nc2cc(NS(=O)(=O)c3ccc(Cl)cc3)ccc21	0.6	67*	42	-0.67	2.3	0.3
O=C(O)CCC(=O)N1CCc2cc(S(=O)(=O)N3CCC(Cc4ccccc4)CC3)ccc21	0.7	18	33	-0.081	/	0.8
N#Cc1nc(-c2cccc3ccccc23)oc1NCCN1CCOCC1	0.7	22	28	0.36	0.22	0.8
Fc1ccc(C(c2nnnn2CCc2ccccc2)N2CCCc3ccccc32)cc1 (stereo unspecified)	0.7	36	26	-7.9*	-0.45	0.6
O=c1nc2ccccc2c(NS(=O)(=O)c2ccccc2)n1-c1ccccc1	1.1	-6	-14	0.22	-1.4	1.1
O=C(CCn1c(=O)[nH]c2ccsc2c1=O)N1CCc2ccccc2C1	0.8	6	19	0.014	1.6	0.9
